# APP 5UTR inh – APP translation inhibition. SH-SY5Y APP 5'UTR-luciferase reporter, luminescence. inhibition, % at 2 µM. actives 0.82% (n = 190,000). AID 1285;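 active = inhibition above a set limit, derived from the sample mean plus 3 SD, cut at about 45% in these data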
# BaF3 parental – counter-screen for JAK2V617F inhibitors: parental Ba/F3 viability inhibitors; CellTiter-Glo ATP luminescence; actives 1.1% (n = 220,000); inhibition, % at 5.6 µM; AID 1486;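 active = inhibition above a per-campaign cutoff, the mean inhibition of all tested compounds plus 3 SD, cut at about 27% in these data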;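 note: 0% = DMSO wells and 100% = JAK Inhibitor I control wells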
# KLF5 inhibitor – kruppel-like factor 5 inhibition. inhibition, % at 5 µM. AID 1700. DLD-1 KLF5 promoter-luciferase reporter, luminescence. actives 0.23% (n = 290,000);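 active = inhibition above a per-plate limit of that plate's mean compound inhibition plus 3 SD, cut at about 60% in these data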;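 note: 0% = DMSO wells and 100% = LY294002 at 200 µM; higher means less KLF5 promoter-driven luciferase light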
# Ba/F3 V617F tox – lowers viability of Ba/F3 cells expressing EpoR and JAK2V617F; ATP luminescence; inhibition, % at 5.6 µM; actives 1.1% (n = 220,000);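 active = inhibition above the campaign mean plus 3 SD over all tested compounds, cut at about 24% in these data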;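 note: cytokine-independent growth of Ba/F3 cells driven by EpoR plus mutant JAK2; 0% = DMSO-treated cells and 100% = JAK inhibitor I control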
# aSyn 5UTR inh – MLPCN primary screen, SNCA 5' untranslated region. alpha-synuclein 5'UTR reporter, inhibitor activity. inhibition, % (tested at 7.5 µM). actives 0.82% (n = 300,000); in the data active = inhibition above about 60%;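 note: H4 neuroglioblastoma cells stably carrying SNCA 5'UTR luciferase fusion; 0% = DMSO wells and 100% = positive control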
# IEC-6 tox – kills IEC-6 intestinal cells in KLF5 counter-screen. IEC-6 cytotoxicity, luminescence viability. inhibition, % at 5 µM. actives 0.78% (n = 290,000); in the data active = inhibition above about 22%;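 note: 0% = plate median of test compound wells and 100% = cytotoxic reference compound wells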
# * marks the source's active call; other numbers are inactive results; / = no result shown. Shown are actives, neighbours in structure and some others; about 2.2% of the full set was active somewhere.
SMILES,APP 5UTR inh,BaF3 parental,KLF5 inhibitor,Ba/F3 V617F tox,aSyn 5UTR inh,IEC-6 tox
CS(=O)(=O)Nc1ccc(S(=O)(=O)N2CCCC2)cc1,-4,90*,-6,0,15,7
Cc1cc(C)c(NC(=O)CCN2CCN(Cc3ccccc3)CC2)c(C)c1,/,/,/,/,98*,/
O=C1c2cccc3c([N+](=O)[O-])ccc(c23)C(=O)N1c1ccccn1,81*,10,-1,21,-38,7
COc1ccc(/C=C2/SC(=S)N(CCCC(=O)Nc3ccc(O)cc3)C2=O)cc1,/,-2,17,0,68*,0
CC(=O)Nc1ccc(S(=O)(=O)Oc2ccc3c(c2)C(C)=CC(C)(C)N3)cc1,27,73*,-8,80*,9,33*
CCO[C@@H]1OC(C(=O)NC2CC2)=C[C@H](c2ccc3c(c2)OCO3)[C@H]1CCCO,-8,-3,1,-1,2,-2
CCn1cc(C(=O)N2CCN(c3ccc(F)cc3)CC2)c2cc(OC)c(OC)cc2c1=O,48*,-3,-19,-6,11,-6
O=c1c2ccccc2cnn1CCOc1ccccc1,-98,8,54,3,72*,2
CC(C)(C)C1C/C(=C/c2ccccn2)C(=O)/C(=C/c2ccccn2)C1 (configuration not stated),95*,-5,4,0,103*,4
CCOC(=O)N1CCN(Cc2cc(Cl)c3cccnc3c2O)CC1,83*,10,42,3,44,14
CC(C)C[C@H](NC(=O)[C@H]1N2C(=O)c3ccccc3C2SC1(C)C)C(=O)N[C@@H](Cc1ccccc1)C(=O)O (some centres not stated),/,/,-33,/,16,2
COc1ccc(CCNc2ccc(C(CC(N)=O)NC(=O)Cc3cccc4ccccc34)cc2[N+](=O)[O-])cc1 (configuration not stated),/,/,/,/,11,/
N#CCCCC#Cc1ccc2c(c1)COc1c3ccccc3nn1-2,/,/,/,/,77*,/
COc1ccc(CNc2nc3ccccc3s2)cc1OC,/,/,-69,/,-141,-2
CC1(C)CC(=O)C2=C(C1)OC(N)=C(C#N)[C@@H]2c1ccccc1[N+](=O)[O-],/,1,0,-3,-24,0
CCOC(=O)c1cc(-c2ccccc2)sc1NC(=O)COC(=O)c1cccc(S(N)(=O)=O)c1,-16,6,15,0,72*,-2
O=C(NCCO)c1cccc(S(=O)(=O)N2CCCCC2)c1,-1,94*,-21,1,4,-5
CCOc1ccc(Cl)cc1S(=O)(=O)n1cnc2ccccc21,11,6,-20,0,-3,8
Nc1nc(N)c2c(ccc3nccc32)[nH]1,/,102*,4,94*,49,71*
Fc1ccccc1N1CCN(Cc2cnc(Cl)s2)CC1,-1,3,8,1,3,-3
CCN(CC)CCSc1nnc2c3cc(C)ccc3n(Cc3ccccc3)c2n1,/,33*,-31,25*,-34,2
COc1ccccc1NC(=S)N(CCc1c(C)[nH]c2ccccc12)Cc1cccs1,-14,5,-24,-2,-9,1
CC(=O)c1cccc(S(=O)(=O)NCCC(=O)O)c1,-8,34*,0,-4,-5,1
NC(=O)NC(CC(=O)OCC(=O)NC(=O)NCc1ccco1)c1ccc(Cl)cc1 (configuration not stated),55*,2,-55,-2,-12,0
CCc1c(C(=O)Nc2ccccc2)c(C)[nH]c(=S)c1C#N,-6,2,-18,-4,-18,-4
SMILES,APP 5UTR inh,BaF3 parental,KLF5 inhibitor,Ba/F3 V617F tox,aSyn 5UTR inh,IEC-6 tox
Cc1ccc(NC(=O)CN2CCc3ccccc3C2)cc1S(=O)(=O)N(C)C,-12,4,-15,1,17,-7
CCn1c(SCC(=O)OC2CCCCC2)nnc1-c1ccncc1,-7,3,-16,4,6,-3
O=C(/C=C/c1cccnc1)/C=C/c1cccnc1,/,103*,5,95*,/,49*
O=C1c2cccc3c([N+](=O)[O-])ccc(c23)C(=O)N1c1ccc(Cl)cn1,78*,-1,16,-2,36,0
O=C(COc1ccccc1)NC(=S)Nc1cccc2cc(O)ccc12,/,/,-21,/,7,-4
CCCCCn1ccc(=N)cc1,7,62*,-15,67*,19,-5

# From PubChem
